A selection: hits, their analogues and other compounds. The true share with any hit is near 3%.
Peg3 promoter – inhibitors of Peg3 promoter. HeLa PEG-Prom luciferase reporter, luminescence, overnight. inhibition, % at 20 µM. actives 1.7% (n = 360,000). AID 588405;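 active means inhibition of at least 50% at 20 µM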
PAX8 reporter – PAX8 transcriptional activity inhibition. RMG-I TPO-luciferase reporter, SteadyGlo, 24 h. inhibition, % at 12.6 µM. actives 1.2% (n = 360,000). AID 652154;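 active means mean replicate inhibition at least 60% with every replicate also reaching 60%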;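 further: luciferase light reporting Pax8 driven TPO promoter activity; plate controls were median of neutral control wells for no effect and mitoxantrone controls for full effect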
Shn3 inh set2 – reduces Shn3 3'UTR luciferase signal in osteoblasts | Clone20 osteoblast Shn3 3'UTR firefly luciferase, 24 h | AID 588674 | inhibition, % at 12.5 µM | actives 0.52% (n = 360,000);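 active means mean inhibition of at least 75% with every replicate also reaching 75%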;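 further: 0% = median of neutral control wells and 100% = pilot-screen positive control compound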
TRPM1 prom inh – reduces MITF-dependent TRPM1 promoter luciferase signal; SK-MEL-5 TRPM1 promoter luciferase, 24 h; actives 0.83% (n = 330,000); inhibition, % at 12.5 µM;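 active means mean inhibition across replicates of 60% or more, whatever share of single replicates reaches that level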
EWS-Fli inh – EWS/Fli transcriptional activity inhibition; A673 NR0B1-luciferase reporter, viability-normalised; inhibition, % at 12.6 µM; actives 0.67% (n = 350,000); AID 651661;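 active means mean inhibition of at least 50% after viability correction, with every replicate also passing that limit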;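 further: firefly luciferase signal divided by Alamar Blue viability fluorescence both relative to DMSO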
ABHD5-PLIN5 inh – ABHD5-PLIN5 protein interaction inhibition. Q00G26+Q8WTS1. Split G. princeps luciferase complementation, luminescence, 4 h. inhibition, % at 4 µM. actives 0.78% (n = 360,000). AID 602281;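 active means inhibition above the mean inhibition across every tested compound plus 3 SD, cut at about 22% in these data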;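 further: 0% = DMSO only wells and the 100% control is not disclosed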
Target sequence (Q00G26 whole entry, looked up): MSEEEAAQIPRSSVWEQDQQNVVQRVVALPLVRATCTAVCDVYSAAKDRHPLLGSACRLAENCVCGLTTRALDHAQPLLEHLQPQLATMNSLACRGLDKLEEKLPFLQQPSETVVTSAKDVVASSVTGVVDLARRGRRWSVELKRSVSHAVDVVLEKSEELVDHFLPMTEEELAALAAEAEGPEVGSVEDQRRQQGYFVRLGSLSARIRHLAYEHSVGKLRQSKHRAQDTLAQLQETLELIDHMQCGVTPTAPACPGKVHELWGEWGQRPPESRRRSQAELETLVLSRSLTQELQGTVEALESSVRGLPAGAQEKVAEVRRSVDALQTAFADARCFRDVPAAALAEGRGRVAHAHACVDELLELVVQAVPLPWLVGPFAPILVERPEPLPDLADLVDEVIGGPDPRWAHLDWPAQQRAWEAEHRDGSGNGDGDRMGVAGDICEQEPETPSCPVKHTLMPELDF
Target sequence (Q8WTS1 whole entry, looked up): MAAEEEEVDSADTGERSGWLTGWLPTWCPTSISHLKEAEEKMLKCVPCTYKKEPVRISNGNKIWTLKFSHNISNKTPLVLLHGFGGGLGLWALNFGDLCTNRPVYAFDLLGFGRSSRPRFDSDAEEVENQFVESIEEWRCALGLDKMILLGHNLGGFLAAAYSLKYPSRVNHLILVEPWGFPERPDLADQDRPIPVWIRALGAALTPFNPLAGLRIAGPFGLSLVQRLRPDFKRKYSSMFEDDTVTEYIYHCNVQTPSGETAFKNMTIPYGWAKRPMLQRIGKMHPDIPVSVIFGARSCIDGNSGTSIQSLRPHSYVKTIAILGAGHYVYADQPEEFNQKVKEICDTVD
* hit, by the source's call; · = no result given; ! = not confirmed by another sample.

SMILES	Peg3 promoter	PAX8 reporter	Shn3 inh set2	TRPM1 prom inh	EWS-Fli inh	ABHD5-PLIN5 inh
COc1cccc(C#Cc2ccc([C@@H]3[C@@H](C#N)N(C(=O)C4CCCC4)[C@@H]3CO)cc2)c1	·	·	·	·	1	·
CCCC(=O)Nc1ccc2c(c1)C(=O)N(C)[C@@H]1CC[C@@H](CC(=O)NCC(F)(F)F)O[C@H]1CO2	·	5	·	·	-2	·
NNC(=O)c1[nH]c2ccc(Br)cc2c1-c1ccccc1	25	-10	0	-12	15	1
CCCCCCCCCCOC(=O)Cn1c(COc2ccccc2OC)[n+](C)c2ccccc21	106*	70*	89*	83*	57*	14
Oc1ccc(C[C@H]2CNC(=S)N2CC2CCCN2C[C@H](Cc2ccc(O)cc2)N2C[C@H](Cc3ccccc3)N(CC3CCCCCC3)C2=S)cc1 (stereo partly drawn)	18	90*	20	18	20	11
COc1ccc(NC(=O)N2CCCCN3[C@H](C2)[C@@H](c2ccc(C#Cc4ccccc4)cc2)[C@@H]3CO)cc1	·	92*	·	·	-10	·
CNC(=O)C[C@@H]1CC[C@@H]2[C@H](COc3ccc(NS(=O)(=O)c4ccccc4C)cc3C(=O)N2C)O1	·	-2	·	·	-1	·
O=C(C[C@H]1CC[C@H]2[C@@H](COC[C@@H](O)CN2Cc2ccc3c(c2)OCO3)O1)Nc1ccc(-c2ccccc2)cc1	·	87*	·	·	17	·
O=C(C[C@H]1CC[C@H]2[C@@H](COC[C@H](O)CN2C(=O)Nc2ccc(Cl)c(Cl)c2)O1)NCc1ccc(Cl)cc1	·	70*	·	·	-9	·
Cc1cccn2c(=O)c3cc(C#N)c(=NC(=O)c4ccccc4)n(Cc4ccco4)c3nc12	-21	-27	-14	-8	-10	46*!
COc1ccccc1S(=O)(=O)N(C)C[C@H]1Oc2cc(C#CCC3CCCC3)ccc2S(=O)(=O)N([C@H](C)CO)C[C@@H]1C	·	73*	·	·	-8	·
COc1ccc(CN2C[C@@H](C)[C@H](OC)CN(C)C(=O)c3ccc(NC(=O)C4CC4)cc3OC[C@H]2C)cc1	·	2	·	·	5	·
CC1(C)CC(=O)C(CC(=O)Nc2ccc(S(N)(=O)=O)cc2)=C(O)C1	1	·	2	-16	·	5
CSc1nc(-c2ccc(C)cc2)nc(C(Cl)Cl)n1	102*	·	7	77*	·	1
CN(C)CCCNc1ncnc2sc(-c3ccccc3)cc12	71*	-27	·	-34	-3	6
Cc1ccc(C(=O)C[n+]2cc(-c3ccc(C)cc3)n3c2CCCCC3)cc1	14	·	74	76*	·	2
COc1ccc2c3c(n(C)c2c1)[C@@H](CO)N(C(=O)c1ccc(F)cc1)CC31CCN(C(=O)Nc2ccc(F)cc2)CC1	·	24	·	·	5	·
COc1ccc(-c2ccc(CCC(=O)O)n2C(C)C)cc1	-14	·	-9	15	·	5
C[C@@H]1CN([C@@H](C)CO)C(=O)c2cccc(NC(=O)Nc3ccc4c(c3)OCO4)c2O[C@@H]1CN(C)CC1CC1	·	-12	·	·	-3	·
COc1ccc(CC(N)c2csc(NC(=O)NCc3ccccc3)n2)cc1 (stereo not drawn)	22	7	-8	·	16	-8
CCc1nc(N2[C@@H](C#N)[C@H](c3ccccc3-c3ccccc3F)[C@@H]2CO)sc1C	·	-15	·	·	58*	·
Cc1ccc(NC2=C(NC(=O)c3ccccc3)C(=O)c3ccccc3C2=O)cc1Cl	15	22	23	67*	4	-12
C[C@@H]1CCCCO[C@H](CN(C)C(=O)c2ccccc2)[C@@H](C)CN([C@H](C)CO)C(=O)c2cc(NC(=O)Nc3ccc(C(F)(F)F)cc3)ccc2O1	·	7	·	·	-10	·
C[C@@H]1CN([C@@H](C)CO)C(=O)c2cc(C#Cc3ccccn3)cnc2O[C@@H]1CN(C)C(=O)c1ccccn1	·	·	·	·	6	·
CCO[C@H]1OC(C(=O)NCc2nc3ccccc3[nH]2)=C[C@@H](C2CC2)[C@@H]1CCCO	5	20	0	25	61*	-5
SMILES	Peg3 promoter	PAX8 reporter	Shn3 inh set2	TRPM1 prom inh	EWS-Fli inh	ABHD5-PLIN5 inh
Cn1cccc1C(=O)NC(=O)COC(=O)c1ccc(S(C)(=O)=O)cc1	0	6	-3	3	1	5
CC1=C(Nc2ccc(C(=O)O)cc2)C(=O)c2ccccc2C1=O	-3	11	-4	33	-35	7
C[C@H]1CCCCO[C@@H](CN(C)Cc2ccccc2)[C@@H](C)CN([C@@H](C)CO)C(=O)c2cc(NC(=O)Nc3ccc(C(F)(F)F)cc3)ccc2O1	·	108*	·	·	24	·
CCc1nnc(NC(=O)C2Cc3ccccc3CN2S(=O)(=O)c2cccs2)s1 (stereo not drawn)	-159	·	-37	-41	·	16
C[C@@H]1CN([C@H](C)CO)C(=O)c2c(c3ccccc3n2C)-c2ccccc2CO[C@H]1CN(C)S(=O)(=O)c1cccc(F)c1	·	93*	·	·	-2	·
C=CC[C@@H](CC(=O)N[C@H](CO)Cc1ccccc1)C(=O)NC[C@H](OC(=O)[C@@H](CC=C)Cc1ccc(F)cc1)c1ccccc1	79*	28	-59	-7	9	-9
CCCSc1cc(NCCOC(=O)CCC)c([N+](=O)[O-])c2nonc12	56*	0	4	-6	·	-22
C=CCC[C@@H](Cc1ccc(F)cc1)C(=O)OC[C@H](Cc1c[nH]c2ccccc12)NC(=O)[C@H](CC=C)CC(=O)N(CCO)Cc1ccccc1	64*	10	6	17	9	-11
OC(Cc1cccc(Br)c1)c1ncc(-c2cccc(C(F)(F)F)c2)[nH]1 (stereo not drawn)	50*	13	8	·	1	-7
Cc1ccc(-n2nc3c(N4CCC(C(=O)NCc5cccc(F)c5)CC4)nnc(C)c3c2C)cc1	16	·	14	23	·	5
COCC(=O)N1[C@@H](C#N)[C@@H](c2ccc(C3=CCCCC3)cc2)[C@@H]1CO	·	-3	·	·	-6	·
Cc1cc(C)cc(N2C(=O)CC(Sc3nnnn3-c3ccccc3)C2=O)c1 (stereo not drawn)	108*	·	88*	11	22	19
Cc1ccc(S(=O)(=O)N2[C@H](c3cccc(Cl)c3)CC(=O)[C@@H]3CN(S(=O)(=O)c4ccccc4C)[C@H](c4ccc(Cl)cc4)C[C@@H]32)cc1	12	32	89*	·	-3	-7
O=C(c1ccc(F)cc1)N1CC2(C1)[C@H](c1ccccc1)[C@H](CO)N2Cc1ccccn1	·	·	·	·	5	·
COc1ccc(S(=O)(=O)N(C)C[C@@H]2OCCCC[C@H](C)Oc3ccc(NC(=O)NC4CCCCC4)cc3C(=O)N([C@@H](C)CO)C[C@@H]2C)cc1	·	66*	·	·	13	·
C[C@@H]1CCCCO[C@H](CN(C)C(=O)C2CCCCC2)[C@H](C)CN([C@@H](C)CO)C(=O)c2cc(NC(=O)Cc3ccccc3)ccc2O1	·	25	·	·	1	·

Bioassay records deposited in PubChem by several laboratories.
